Laboratory results published in PubChem BioAssay AID624351 (Southern Research Specialized Biocontainment Screening …, 2012).
The campaign covered roughly 2,400 compounds. About 1,400 (58%) were called active.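 How the source made its calls: active means inhibition of 30% or more at any tested dose; inconclusive means primary hits over the limit that were never retested; inactive means the rest.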 So high a share suggests a set chosen from earlier hits. The list shows a part of the results.

Experiment: coupled detection enzyme interference, dose response, artefact control for MgcRacGAP inhibitor project, biochemical, coupled enzyme counter-screen (AID 624351);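 further: signal is the ADP detection kit reading of free GDP without any GAP enzyme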;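 on inhibition: 0% = median positive control wells and 100% = median negative control wells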
Settings: ADP Hunter coupled enzyme counter-screen, fluorescence, no MgcRacGAP; series mostly up to 80 µM; inhibition: at the top concentration

SMILES | inhibition | IC50
Cc1ccc(/C=N/Nc2ccc(Cl)c(C(=O)O)c2)s1 |  | 67.4 µM (active)
C(=N\N1CCOCC1)/c1nc(-c2ccccc2)n2ccccc12 |  | 25.7 µM (active)
CCCS(=O)(=O)N1CCN(Cc2ccco2)CC1 | 15.8% (inactive) | 
CC1CN(CCOCCOc2ccccc2-c2ccccc2)CC(C)O1 (stereo unspecified) | 22% (inactive) | 
Cc1[nH]n(-c2ccccc2)c(=O)c1/C=N/N(C)c1ccccc1 |  | 15 µM (active)
Cc1c(N(C)C)nc2ccccc2c1N | 21.5% (inactive) | 
COc1cc2c(cc1NC(=O)C(Cl)Cl)-c1ccc(NC(=O)C(Cl)Cl)cc1C2 |  | 71.4 µM (active)
COc1cc(/C=C2\SC(c3ccc(C)cc3)=NC2=O)cc(OC)c1O | 18.2% (inactive) | 
COc1cc(/C=N/n2c(-c3cc(C)[nH]n3)n[nH]c2=S)cc(OC)c1OC |  | 61 µM (active)
C#CCOCCOCCOCCNc1nc(N2CCN(C(=O)[C@H](CCCCN)n3cc([C@@H](N)C(C)CC)nn3)CC2)nc(N2CCN(C(=O)[C@H](CCCCN)n3cc([C@@H](N)CC(C)C)nn3)CC2)n1 (stereo partly specified) | 3.89% (inactive) | 
CCOc1cc(N2CCOCC2)c(OCC)cc1NCC(=O)N1CCN(Cc2ccccc2)CC1 | 27.6% (inactive) | 
COc1cccc(OC)c1C(=O)N1CCN(Cc2cccnc2)CC1 | 19.6% (inactive) | 
C=CCn1c(SCC(=O)Nc2ccc(O)cc2)nc2sc(CC)cc2c1=O |  | 37.1 µM (active)
O=C1C=CC(=O)N1c1ccc(Nc2ccccc2)cc1 |  | 34 µM (active)
CCOc1c(Cl)cc(CNc2ccc(N3CCCC3)cc2)cc1OC | -9.27% [at 5 µM] (inactive) | 
Oc1ccc(/C=N/Nc2ccnc3cc(Cl)ccc23)cc1O |  | 40.3 µM (active)

SMILES | inhibition | IC50
C=CCn1c(SCC(=O)Nc2ccc(N(C)C)cc2)nnc1-c1cccc(C)c1 |  | 58.8 µM (active)
CN1CCN(/N=C/c2nc(-c3ccc(Cl)cc3)n3ccccc23)CC1 |  | 41.9 µM (active)
Cc1ccc(CNc2ccc(N3CCOCC3)cc2)s1 |  | 11.7 µM (active)
COc1ccc(NCCC#N)cc1 |  | 82.2 µM (active)
N#CCCN1CCN(CCC#N)c2ccccc21 |  | 20 µM (active)
CCOc1cccc2cc(C(=O)Oc3ccc(OC)cc3)c(=O)oc12 | 20.3% (inactive) | 
Cc1cc(-c2ccccc2)nc(N/N=C/c2ccc(O)cc2)n1 |  | 31.6 µM (active)
CCN(CC)CCCC(C)NC(=O)c1c(NC(=O)c2ccccc2)sc2c1CCCC2 (stereo unspecified) | 14.1% (inactive) | 
Cc1cccc(C=Nc2ccc3c4c(cccc24)CC3)c1O |  | 32.6 µM (active)
Cc1cc(OCCCN2CCN(Cc3ccccc3)CC2)ccc1[N+](=O)[O-] | 24.2% (inactive) | 
COc1cc(OC)c(C2Nc3cccc4cccc(c34)N2)c(OC)c1 | -13.7% [at 5 µM] (inactive) | 
C[n+]1ccc(/C=C/c2ccccc2O)c2ccccc21 | 5.2% (inactive) | 
C/C(=N\NC(=O)CSCc1ccccc1Cl)c1cc(O)ccc1O |  | 25.6 µM (active)
Cc1cccc2c(N)c3c(nc12)N(C)CC3 | -29.6% (inactive) | 
O=C(Nc1ccccn1)c1ccc2ccccc2c1O |  | 78.1 µM (active)
